# Measurements from PMC4336329 (PLoS ONE, 2015).
# The campaign covered roughly 310,000 compounds. About 14,000 (4.5%) showed an effect of 50% or more. The effect is printed as a negative number. Many of the other results were omitted from the sample, so strong results are more common in it than they were.
# Molecular target: human ether-à-go-go-related gene (hERG) potassium channel (human, UniProt Q12809)
# Experiment: primary screen, population patch clamp on CHO cells stably expressing hERG; higher = less effect of the substance
# 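Further: peak tail current of the secondary pulse compared with the same well before compound.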
# human ether-à-go-go-related gene (hERG) potassium channel, sequence (Q12809 whole entry, looked up): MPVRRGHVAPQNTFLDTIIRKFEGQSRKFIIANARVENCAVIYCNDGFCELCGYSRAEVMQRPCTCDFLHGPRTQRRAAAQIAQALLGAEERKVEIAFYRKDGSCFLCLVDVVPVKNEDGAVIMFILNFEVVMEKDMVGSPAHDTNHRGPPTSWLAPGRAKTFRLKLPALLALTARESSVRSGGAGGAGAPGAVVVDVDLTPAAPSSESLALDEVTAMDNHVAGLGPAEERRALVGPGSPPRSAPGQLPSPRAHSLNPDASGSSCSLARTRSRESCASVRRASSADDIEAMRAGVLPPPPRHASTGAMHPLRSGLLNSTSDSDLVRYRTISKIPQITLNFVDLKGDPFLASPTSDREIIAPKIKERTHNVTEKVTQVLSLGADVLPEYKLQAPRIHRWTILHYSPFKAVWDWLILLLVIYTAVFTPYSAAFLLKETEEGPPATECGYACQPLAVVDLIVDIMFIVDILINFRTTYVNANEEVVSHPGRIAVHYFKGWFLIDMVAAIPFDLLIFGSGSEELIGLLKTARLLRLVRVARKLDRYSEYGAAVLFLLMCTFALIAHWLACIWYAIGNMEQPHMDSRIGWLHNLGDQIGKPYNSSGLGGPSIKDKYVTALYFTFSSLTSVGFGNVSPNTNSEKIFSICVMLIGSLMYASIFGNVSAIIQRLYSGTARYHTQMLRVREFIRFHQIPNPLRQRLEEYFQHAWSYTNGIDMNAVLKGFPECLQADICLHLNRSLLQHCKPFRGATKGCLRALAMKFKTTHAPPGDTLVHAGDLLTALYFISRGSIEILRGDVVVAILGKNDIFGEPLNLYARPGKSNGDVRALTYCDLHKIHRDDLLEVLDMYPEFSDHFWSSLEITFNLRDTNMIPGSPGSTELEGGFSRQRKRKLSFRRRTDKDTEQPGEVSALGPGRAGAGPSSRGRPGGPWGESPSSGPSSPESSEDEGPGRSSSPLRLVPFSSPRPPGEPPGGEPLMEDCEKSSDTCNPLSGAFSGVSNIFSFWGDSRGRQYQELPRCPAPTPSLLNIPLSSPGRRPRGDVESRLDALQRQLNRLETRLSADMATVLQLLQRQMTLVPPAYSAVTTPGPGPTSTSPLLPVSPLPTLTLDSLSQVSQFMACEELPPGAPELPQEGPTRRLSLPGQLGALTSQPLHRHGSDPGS
row,Compound,"hERG current change (%, negative = inhibition) at 10uM [%]"
1,CCN1CCN(C(=O)CCNC(=O)Cn2ccc3ccccc3c2=O)CC1,13.9
2,O=C1CCCC(O)=C1C(C#Cc1ccccc1)C1=C(O)CCCC1=O,-17.9
3,c1ccc(CN2CCN(c3nc4ccccc4c4ccccc34)CC2)cc1,-3.19
4,CC1CCC/C(=N\NC(=S)Nc2ccccc2)C1 (stereo not shown),7.36
5,O=[N+]([O-])C(=C1Nc2ccccc2N1)/C(Cl)=C(/Cl)Br,19.8
6,COc1ccc(C(=O)N2CCC(C(=O)Nc3cccc(C)c3)CC2)cc1OC,-38.9
7,C=CCn1c(=O)c(C=Nc2cccc([N+](=O)[O-])c2)c(O)n(CCCC)c1=O,-55
8,c1ccc(OCCn2cnc3ccccc32)cc1,-9.08
9,COc1ccc2[nH]cc(CCNS(=O)(=O)c3ccccc3)c2c1,11.7
10,Cl.OCCN1CCN(CC(O)COCCOc2ccc(Br)cc2)CC1 (stereo not shown),-20.2
11,N#Cc1ccc(OCC(=O)N2CCN(c3ccc(C(F)(F)F)cn3)CC2)cc1,-54.7
12,Cc1ccc(NC(=O)CN2CCCC2)cc1.Cl,19.1
13,CCOc1ccc(N2C(=O)Nc3ccc(Br)cc3C2(O)C(=O)NC(C)C)cc1 (stereo not shown),8.92
14,Cc1ccc(NCc2ccco2)cc1C.O=C(O)C(=O)O,1.93
15,Cc1ccc(S(=O)(=O)N(C)CCCC(=O)Nc2ccncc2)cc1,-63
16,O=C(CN1CCC(C(=O)c2ccc(Cl)cc2)CC1)Nc1ccc2c(c1)OCCO2,-44.9
17,CCOC(=O)c1cnc2c(CC)cccc2c1NCCN1CCOCC1,-44.4
18,CCOC(=O)C1CCCN(C(=O)Cn2nc(C)n3c(cc4c(OC)cccc43)c2=O)C1 (stereo not shown),-6.37
19,COc1ccc(C(=O)OCC(=O)NCC2CCCO2)cc1 (stereo not shown),17.7
20,Cc1ccc(COc2cccc3c2CCN(Cc2ccc(F)cc2)C3=O)cc1,6.8
21,CCOC(=O)C1CCN(C(=O)COc2ccc(Br)cc2Br)CC1,-51.8
22,COc1ccc(Cn2c(C)nc3ccc([N+](=O)[O-])cc3c2=O)cc1,-20

row,Compound,"hERG current change (%, negative = inhibition) at 10uM [%]"
1,NS(=O)(=O)c1ccc(CCNC(=O)Cn2c(=O)c3cccn3c3cccnc32)cc1,22.3
2,CC(=O)c1ccc(C(=O)N2CCCC(N3CCN(c4ccc(F)cc4)CC3)C2)s1 (stereo not shown),-63.7
3,CCCC[n+]1c(-c2ccc(Cl)cc2Cl)csc1Nc1ccccc1.[Cl-],-6.7
4,CC1Cc2ccccc2N1C(=O)COC(=O)C1=COCCO1 (stereo not shown),-7.1
5,Cc1ccc(C)c(NC(=O)COC(=O)c2cccc3c2C(=O)c2ccccc2C3=O)c1,-14.2
6,Cc1ccc(-c2csc3nnc(SCC(=O)Nc4nsc(-c5ccccc5)n4)n23)cc1,-62.9
7,CC(NC(=O)c1cccc(N(C)C)c1)c1ccc(-n2ccnc2)cc1 (stereo not shown),-68.3
8,C/C(N)=C(/C#N)C(=O)COC(=O)C1CCN(C(=O)c2ccc(Cl)cc2)CC1,-14.3
9,O=C(NCc1ccon1)c1ccc(OC2CCN(CCc3ccccc3)CC2)cc1,-66.6
10,O=C(CN1CCN(C(=O)N2CCOCC2)CC1)Nc1cc(Cl)ccc1Cl,-59.9
11,CCOC(=O)CN1CC23C=CC(O2)C(C(=O)Nc2cc(OC)ccc2OC)C3C1=O (stereo not shown),-3.04
12,O=C(Nc1nccs1)c1ccc(COc2ccccc2Br)o1,-6.85
13,COc1ccc(Cl)cc1C(=O)C1CCCN(Cc2cnc(C)s2)C1 (stereo not shown),-38.1
14,O=C(CSc1cccc[n+]1[O-])Nc1cccc(S(=O)(=O)NC2=NCCCCC2)c1,54.8
15,CN(C)/C=C1\C(=O)NN=C1C(F)(F)F,4.44
16,COC(C/C=C\[C@@H](O)[C@H](C)OCc1ccccc1)OC,25.7
17,CCN1CCN(CCNC(=O)c2ccc(CS(=O)(=O)c3ccccc3C)o2)CC1,-1.23
18,CCCCCOC(=O)Cc1c(O)c2ccccc2[nH]c1=O,12.8
19,Cc1ccc(NC(=O)/C=N/OCC(=O)NCc2ccccc2Cl)cc1,2.92
20,CC(=O)Nc1nc(C)c(Oc2ccc(Cl)cc2Cl)c(=O)[nH]1,10.5
21,O=C(CNC(=O)c1sc2ccccc2c1Cl)NC1CC1,3.65
22,O=C(NC1CC1)C1=C[C@@H](c2ccccc2)C[C@@H](OCc2ccc(CO)cc2)O1,-38.3

row,Compound,"hERG current change (%, negative = inhibition) at 10uM [%]"
1,CC1(C)CC(NC(=O)c2ccc3c(c2)OCO3)CC(C)(C)N1,4.65
2,CCOC(=O)c1cc(-c2ccc(OC(F)F)cc2)nc2nc(SC)[nH]c(=O)c12,-42.7
3,O=C(NC1CCCC1)c1cc2nc(-c3ccco3)cc(C(F)(F)F)n2n1,20.1
4,CCOc1ccc(NC(=O)C(CC(=O)O)Cc2ccccc2)cc1 (stereo not shown),5.94
5,O=C1CN(C(=O)/C=C/c2ccc(Cl)cc2)c2ccccc2N1,-75.2
6,COc1ccc(C)cc1NC(=O)C(Sc1nnc2ccccn12)c1ccccc1 (stereo not shown),-67.7
7,COC(=O)c1ccc(CN2CCCC(C(=O)c3ccccc3OC)C2)cc1 (stereo not shown),-43.1
8,COC(=O)c1ccc(CSc2nnc(CS(=O)Cc3ccc(Br)cc3)n2-c2ccccc2)cc1 (stereo not shown),-12
9,c1ccc2c(c1)nc(N1CCOCC1)c1ccccc12,11.2
10,CN(Cc1ccccc1)C(=O)c1ccc(NC(=O)c2ccccc2)cc1,-59.9
11,O=C(Cn1nc(-c2ccccc2)ccc1=O)NCCN1CCN(Cc2ccccc2)CC1,-19.1
12,O=c1[nH]c(N2CCN(c3ccccc3)CC2)nc2c1CCCC2,2.28
13,COc1cc(CNCc2ccc(OC)cc2OC)cc(OC)c1.O=C(O)C(=O)O,-29.5
14,NC1=C([N+](=O)[O-])C(c2ccc3c(c2)OCO3)c2c(c3ccccc3oc2=O)O1 (stereo not shown),-21.3
15,O=C1CCC(C(=O)N2CCCC(C(=O)c3ccc4ccccc4c3)C2)=NN1 (stereo not shown),-8.31
16,CCC1CCCN1Cn1cnc2c([nH]c3ccccc32)c1=O (stereo not shown),-62.1
17,CS(=O)(=O)N(Cc1ccc(C(=O)NN=C2CCCCCC2)cc1)c1ccccc1,-7.08
18,Cc1oc(-c2ccc(Cl)cc2)nc1CN1CCCC(C(=O)NCc2ccco2)C1 (stereo not shown),-71.9
19,N#Cc1c(SCC(=O)Nc2nc3ccc(Br)cc3s2)sc2c(O)cc(=O)[nH]c12,9.27
20,COc1ccccc1NC(=O)CN1CCN(C(=O)c2ccco2)CC1,-22
